Measurements from PubChem BioAssay AID651804 (National Center for Advancing Translational Sciences (NCATS), 2012).
In all, about 1,200 compounds went through this assay and about 20 (2%) were called active. Inconclusive results (about 23%) are left out. The call rests on the fitted dose curve; in most records, active means well fitted inhibition curve with a large enough effect; inconclusive means small, poorly fitted or top-dose-only effect; inactive means no such curve, though single readings can be large or run the other way. The sample as a whole holds a higher share of actives than the screen did.

biological target: Transcriptional regulator ERG (Homo sapiens) (UniProt P11308); test: qHTS for Small Molecule Inhibitors of the ERG Ets/DNA interaction: HTRF assay against cherry picks; details: His-ERG Ets domain with biotin-DNA; series mostly up to 154 µM; activity change, negative = inhibition: at the top concentration
Text: The Ets family of proteins is a family of ~30 conserved transcription factors defined by the presence of an ~85 amino acid domain referred to as the Ets domain, which mediates sequence-specific DNA binding to a core DNA element GGAA/T.The Ets family member ERG has been linked to several neoplasms. […] More extensive studies of the effects of over-expression of ERG in prostate cells have recently been carried out and have shown that over-expression of ERG results in increased invasion. […] We will carry out a high throughout screen to identify inhibitors of the interaction between ERG and DNA using a fluorescence polarization (FP) assay with a His-tagged ERG Ets domain and fluorescently-labeled DNA probes to develop small molecule inhibitors of this interaction as probes to test this hypothesis and lay the groundwork for the development of targeted therapies against ERG. This is the counterscreen against the cherry picks. NIH Molecular Libraries Probe Production Network [MLPCN] NIH Chemical Genomics Center [NCGC] Grant: NS066464 PI Name: John Bushweller, University of Virgina
2 ul of protein solution (200 nM ERG domain in 300mM KCl, 50mM Tris-HCl, 1mM EDTA, 1mM DTT, pH 7.5); 20 nl Control plate and compound library plate; 2 ul of 200 nM biotin-DNA; incubate for 10 min at RT; 1 ul of anti-His antibody conjugated to the long-life fluorescent cryptate donner […] (5ng/ul) and streptavidin conjugated to the acceptor compound […] (0.2 ng/ul) mix; incubate 10 min and measure FRET (Excitation = 320 nm, Emission = 615, 665 nm).
Potency means the concentration at half of the fitted maximal effect.

Sequence of Transcriptional regulator ERG (Homo sapiens) (P11308 whole entry, looked up, the tested form may be a part): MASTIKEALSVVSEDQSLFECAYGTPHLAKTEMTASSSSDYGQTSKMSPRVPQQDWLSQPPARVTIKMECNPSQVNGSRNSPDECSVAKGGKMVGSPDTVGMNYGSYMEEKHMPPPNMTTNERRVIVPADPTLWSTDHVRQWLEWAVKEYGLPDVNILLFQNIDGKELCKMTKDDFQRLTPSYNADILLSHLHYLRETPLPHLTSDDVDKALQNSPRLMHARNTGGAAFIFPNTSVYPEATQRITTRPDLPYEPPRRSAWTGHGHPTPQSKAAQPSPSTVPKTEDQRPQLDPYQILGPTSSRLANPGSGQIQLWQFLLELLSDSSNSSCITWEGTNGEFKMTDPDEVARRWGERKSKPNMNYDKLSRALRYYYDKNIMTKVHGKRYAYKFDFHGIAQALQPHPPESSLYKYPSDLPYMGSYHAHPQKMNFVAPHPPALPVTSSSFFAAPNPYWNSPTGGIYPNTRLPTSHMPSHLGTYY

SMILES	Potency	activity change, negative = inhibition
C=C1C2C[C@@]3([C@@H]1O)[C@@H](C[C@@H]2O)[C@@]12C4[C@@H]3C[C@@H]1[C@@](C)(CC[C@@H]2O)CN4CC	–	-25.6% (inactive)
Nc1ccc2nonc2c1[N+](=O)[O-]	50.1 µM (active)	–
CC(=O)C1(c2ccccc2)CCN(C(=O)C2CCC(=O)N(CCc3cccc(F)c3)C2)CC1 (stereo not given)	–	-19.4% (inactive)
C[N+]1(C)[C@@H]2CC[C@H]1CC(OC(=O)C(CO)c1ccccc1)C2 (stereo not given in full)	–	-26.6% (inactive)
CN1[C@@H]2CCC[C@H]1CC(=O)C2	–	-23.7% (inactive)
